Only some compounds are listed: those with a hit (about 32% of all), similar ones and a draw of the others.
CYP2C9 inhib = human CYP2C9 inhibition; inhibition, % at 5 µM; CYP2C9 Supersomes, luciferin-H conversion, luminescence; 96,000 compounds, 20% hits; AID 777;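 active = blocking of liver enzyme CYP2C9 beyond about 50% at 5 µM, limit read from the data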
PostGolgi ctrl = yeast control strain growth, post-Golgi counter-screen | AID 738 | inhibition, % at 10 µM | efflux-deficient yeast background strain, growth absorbance A615, 16 h | 98,000 compounds, 5% hits
CYP2C19 act = cytochrome P450 2C19 (human) activation | P33261 | recombinant CYP2C19, luciferin-H EGE luminescence; hits give high values; 0 = fully inhibited enzyme, 1 = untreated enzyme | activation factor at 5 µM | 96,000 tested, under 10 active;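 active = activation factor of at least 2 at 5 µM in the primary screen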
Target sequence (P33261 whole entry, looked up): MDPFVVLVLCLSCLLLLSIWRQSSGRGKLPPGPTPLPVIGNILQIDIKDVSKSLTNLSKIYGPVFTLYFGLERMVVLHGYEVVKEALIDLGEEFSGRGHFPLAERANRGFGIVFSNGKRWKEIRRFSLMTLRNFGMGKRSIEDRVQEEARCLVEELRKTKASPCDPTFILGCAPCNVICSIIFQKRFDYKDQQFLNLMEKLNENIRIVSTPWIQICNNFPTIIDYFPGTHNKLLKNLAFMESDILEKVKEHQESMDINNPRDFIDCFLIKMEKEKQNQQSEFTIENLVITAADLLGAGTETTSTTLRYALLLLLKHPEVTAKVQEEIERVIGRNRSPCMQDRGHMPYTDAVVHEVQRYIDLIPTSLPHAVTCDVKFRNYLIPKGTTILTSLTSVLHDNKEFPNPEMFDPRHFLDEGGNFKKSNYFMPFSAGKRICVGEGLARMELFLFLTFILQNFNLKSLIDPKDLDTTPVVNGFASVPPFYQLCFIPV
CYP2C19 inh = inhibitors of human CYP2C19; CYP2C19 Supersomes, luciferin-H EGE luminescence, 30 min; AID 778; P33261; 96,000 compounds, 21% hits; inhibition, % at 5 µM;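 active = CYP2C19 inhibition above a set limit at 5 µM in the primary screen, cut at about 50% in these data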
PostGolgi yeast = growth inhibition of a yeast mutant, post-Golgi transport screen. post-Golgi transport phenotypic cell assay. inhibition, % at 10 µM. 98,000 compounds, 0.9% hits;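 note: yeast cells grown in 1536-well plates; yeast grown about 18 h at 30C before absorbance read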
CYP2C9 act = increases human cytochrome P450 2C9 activity. P11712. recombinant CYP2C9, luciferin-H conversion, luminescence; hits give high values; factor 1 = untreated enzyme, 0 = blocked. activation factor at 5 µM. 96,000 compounds, 1.4% hits. AID 1024;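 active = activation factor of 2 or more for CYP2C9 at a 5 µM dose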
Large screens that a line does not name were inactive. Cut-off read from the data, not from the text of the source, unless noted: active = inhibition above about 30%; inactive = the rest.

CCc1nc(NCCCn2ccnc2)c2oc3ccccc3c2n1	CYP2C9 inhib 98, PostGolgi ctrl 33, CYP2C19 inh 91
Clc1cccc(COn2c(-c3ccc(Cl)cc3Cl)nc3ncccc32)c1	CYP2C9 inhib 91.2, PostGolgi ctrl 71.1, CYP2C19 inh 93.5
CCOCc1cnc(C)nc1NCC(=O)c1c(C)[nH]c2ccc(OC)cc12	none
CCOCCn1c(CN2CCN(c3ccc(F)cc3)CC2)nc2c1c(=O)n(C)c(=O)n2C	none
CC12CCC(=O)N1c1c(sc3nc(N4CCOCC4)c4c(c13)CCCC4)C(=O)N2 (centres undefined)	CYP2C9 inhib 68
CCc1c(C(=O)NC2CCCC2)csc1C	none
O=C(CSc1n[nH]c(-c2ccncc2)n1)NC1CCS(=O)(=O)C1 (centres undefined)	CYP2C9 inhib 72.2
O=c1c2ccccc2nnn1CSc1nnc(-c2ccc3c(c2)OCO3)o1	none
Cc1ccc(S(=O)(=O)NC(=O)NCc2ccccn2)cc1	none
CCCCCNC(=O)C(C)Sc1ccc(Cl)cc1 (centres undefined)	none
CCOC(=O)C1=C(c2ccccc2)NC(SCC(=O)Nc2ccccc2C)=C(C#N)C1c1ccco1 (centres undefined)	CYP2C9 inhib 75, CYP2C19 inh 57
O=C(NC1CCCC1)C(c1ccncc1)N(Cc1cccs1)C(=O)c1csnn1 (centres undefined)	CYP2C9 inhib 53.7
O=S(=O)(Nc1cccc2ncccc12)c1cccs1	CYP2C9 act 2.9
Nn1c(SCc2cccc3ccccc23)nnc1-c1ccco1	CYP2C9 act 2.6
O=C(Nc1ccccc1)c1cccc(N2CCCC2=O)c1	none
COc1cc(=O)[nH]c(SCc2c(F)c(F)c(F)c(F)c2F)n1	CYP2C9 inhib 50, PostGolgi ctrl 53
O=C(Nc1ccc(C(=O)Oc2ccccc2)c(O)c1)c1ccco1	none
CCOc1ccccc1OCCOc1cccc(C(F)(F)F)c1	none
O=C(O)c1cccnc1SC1CC(=O)N(Cc2ccccc2)C1=O (centres undefined)	none
COC(=O)c1ccc(CSc2ncnc3ccccc23)o1	CYP2C19 inh 69.8
COc1ccc(CCNC(=O)COC(=O)c2ccc(Br)o2)cc1	CYP2C9 inhib 78
CCNc1nc(N)nc(Oc2ccc(C(=O)OC)cc2)n1	none
Cc1cccc2c1NC(=O)C2(c1ccc(O)cc1)c1ccc(O)cc1	CYP2C9 inhib 79, CYP2C19 inh 60
CCOC(=O)CNc1nc(C#N)nc(N2CCOCC2)n1	none
CCn1c(COc2cccc(C)c2)nnc1SCC(=O)CC(=O)Nc1ccccc1OC	CYP2C9 act 3.1
COc1ccc(NC(=O)CN2CCN(C3c4ccccc4-c4ccccc43)CC2)c(OC)c1	CYP2C9 inhib 97, PostGolgi ctrl 68, CYP2C19 inh 88
Cc1ccc(OCC(=O)NCc2ccccn2)cc1	CYP2C19 inh 76.5
C=CCNc1nc(NCc2ccccc2)c(C#N)c2c1CN(C)CC2	none
Cc1ccccc1Cc1c(C)nc2c(C(=O)NCc3ccco3)cnn2c1C	CYP2C9 inhib 87, PostGolgi ctrl 42, CYP2C19 inh 56
CCc1cccc2c1NC(=O)[C@]21[C@@H]2C(=O)N(Cc3ccccc3)C(=O)[C@@H]2[C@@H]2CCCN21	none
O=C1Nc2cc(Cl)c(Cl)cc2N(O)N1c1ccc(Cl)cc1	none
Cc1ccc(NC(=O)c2cc(S(=O)(=O)N3CCCCC3)ccc2N2CCOCC2)cc1F	CYP2C9 inhib 68.4
N#Cc1c(-c2ccco2)nc(NCC2CCCO2)[nH]c1=O (centres undefined)	none
COc1cc2[nH]c(=O)c(C(=O)NCCCN3CCCCC3)c(O)c2cc1OC	CYP2C19 inh 52.4
CCC(=O)N1CCc2cc(S(=O)(=O)NCCCN(CC)Cc3ccccc3)ccc21	none
COC(=O)c1ccc(C(C(=O)NC2CCCCC2)N(C(=O)Cc2cccs2)C2CC2)cc1 (centres undefined)	none
CC1CCCC(C)N1C(=O)CSc1nc(N)c(-c2ccccc2)c(=O)[nH]1 (centres undefined)	none
Clc1ccccc1-c1nn2c(-c3ccccn3)nnc2s1	CYP2C19 inh 60
COc1ccc(Br)cc1-c1noc(-c2ccncc2)n1	none
CC(C)c1ccc(NC(=O)CSc2nc3c(c(=O)[nH]2)CCC3)cc1	CYP2C9 inhib 60
CCOC(=O)Nc1cc(C)c(Cl)cc1OC	PostGolgi ctrl 38
CCOC(=O)C1CCN(c2c(N(C)Cc3ccco3)c(=O)c2=O)CC1	none
O=S(=O)(c1ccc(Br)cc1)N1CCN(c2ccc3nnc(-c4ccccc4)n3n2)CC1	CYP2C9 inhib 80, PostGolgi ctrl 56, CYP2C19 inh 60
COc1ccc(CCNC(=O)CCN2C(=O)COc3ccc(C)cc32)cc1OC	none
CC1(C)CC2(CCO1)N1CC3(C)CN2CC(C)(C1)C3O (centres undefined)	CYP2C9 inhib 52
O=C(CNC(=O)C12CC3CC(CC(C3)C1)C2)NC1=NCCS1	none
C=CCNC(=O)NC(=O)COC(=O)CCCSc1nc2ccccc2[nH]1	none
COC(=O)C(NC(=O)c1ccco1)(Nc1nc(C)cs1)C(F)(F)F (centres undefined)	none
CN(CC(=O)Nc1cccc2c1CCCC2)S(=O)(=O)c1ccc(Br)cc1	none
COc1ccc(C(=O)CSc2nnc(-c3cnccn3)n2Cc2ccco2)cc1	CYP2C9 inhib 54
CCOC(=O)Cc1csc(SCC(=O)Nc2sc3c(c2C(N)=O)CCC3)n1	CYP2C9 inhib 50
CC(=O)c1cccc(NC(=O)Oc2ccccc2)c1	none
O=c1oc2ccccc2c(Nc2ccc(O)cc2)c1[N+](=O)[O-]	none
Cc1nc(NC(=O)COC(=O)C(NC(=O)c2ccco2)C(C)C)c(Cl)cc1Cl (centres undefined)	CYP2C19 inh 95
c1ccc(-c2nc(CSc3nnnn3-c3ccccc3)cs2)cc1	CYP2C9 inhib 50.5, PostGolgi ctrl 48.8, CYP2C19 inh 97.1
CCOC(=O)c1cc2sc(C)cc2n1CC(=O)Nc1cccc(C)c1C	none (no result: CYP2C9 inhib, CYP2C19 act, CYP2C19 inh, CYP2C9 act)
CCOc1ccc(S(=O)(=O)Nc2cc(Cl)ccc2O)cc1	CYP2C9 inhib 100, CYP2C19 inh 100
CCNC(=O)COC(=O)/C=C/c1ccccc1[N+](=O)[O-]	none
O=C(Nc1ccc(N2CCOCC2)c(Cl)c1)c1ccc(Br)o1	CYP2C9 inhib 50.8, CYP2C19 inh 57.8
Cc1cc(-c2ccc(Cl)cc2)c(C#N)c(N)n1	none
COc1cc(/C=C/c2c([N+](=O)[O-])c(=O)n(C)c(=O)n2C)cc(OC)c1OC	none
COc1ccc2c(CC(=O)OCC(=O)N3CCc4ccccc43)coc2c1	none
CCC(=O)c1ccc(OCC(O)CN2CCN(S(=O)(=O)N3CCCCC3)CC2)cc1 (centres undefined)	CYP2C9 inhib 71.5, CYP2C19 inh 51.9
COC(=O)c1cccc(NC(=O)CSc2nnc(C)n2Cc2ccccc2)c1	CYP2C9 inhib 89, CYP2C19 inh 70
CCC(c1nnnn1C(C)(C)CC)N(CCCN1CCOCC1)Cc1cc2cccc(C)c2[nH]c1=O (centres undefined)	none
CCOC(=O)c1ccc(NC(=O)c2ccc(NC(=O)c3ccccc3)cc2)cc1	none
O=C(CCS(=O)(=O)c1cccc2nonc12)NCCc1ccccc1	CYP2C19 inh 53
O=C(O)CCNC(=O)c1ccc(Br)o1	none
Brc1ccc(-c2cn3c(n2)CCc2ccc4cccnc4c2-3)cc1	PostGolgi ctrl 59, PostGolgi yeast 52
Cc1cc(C)c2c(-n3cccc3)nn(CC#N)c2n1	none
CCSC1(SCC)N=C(N)C2(C#N)C(c3ccc(F)cc3)C12C#N (centres undefined)	CYP2C9 inhib 57.8, CYP2C19 inh 61.5
